This excerpt belongs to a sample that is enriched for hits.
15-hLO-2 inh = 15-hLO-2 (ALOX15B) enzyme inhibition. purified 15hLO-2, xylenol orange hydroperoxide absorbance. Potency, µM (highest dose often 57.1 µM), for inactives: at the top dose activity change, negative = inhibition, actives largely listed as inhibitors. O15296. 0.56% of 110,000 active; further: nearly all actives have a fitted effect of over 60% in size
Target sequence (O15296 whole entry, looked up): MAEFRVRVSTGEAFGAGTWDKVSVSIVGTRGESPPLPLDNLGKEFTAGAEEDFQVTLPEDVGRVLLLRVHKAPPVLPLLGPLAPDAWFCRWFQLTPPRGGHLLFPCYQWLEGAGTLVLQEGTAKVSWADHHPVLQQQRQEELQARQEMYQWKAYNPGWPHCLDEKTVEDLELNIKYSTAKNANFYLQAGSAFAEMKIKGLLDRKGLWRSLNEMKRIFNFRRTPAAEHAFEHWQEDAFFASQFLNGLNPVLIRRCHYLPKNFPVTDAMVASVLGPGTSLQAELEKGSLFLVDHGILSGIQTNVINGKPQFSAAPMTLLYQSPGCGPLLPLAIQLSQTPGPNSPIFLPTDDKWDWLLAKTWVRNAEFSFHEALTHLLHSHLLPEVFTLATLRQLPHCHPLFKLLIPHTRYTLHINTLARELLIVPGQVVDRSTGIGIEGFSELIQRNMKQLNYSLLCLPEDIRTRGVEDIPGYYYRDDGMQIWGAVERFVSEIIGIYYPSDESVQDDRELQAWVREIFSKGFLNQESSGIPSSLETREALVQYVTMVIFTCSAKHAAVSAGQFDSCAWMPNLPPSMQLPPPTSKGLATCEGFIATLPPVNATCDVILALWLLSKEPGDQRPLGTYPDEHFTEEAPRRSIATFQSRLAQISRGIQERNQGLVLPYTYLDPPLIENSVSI
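Purified human 15hLO-2 (50 nM final) preincubated with compounds 15 min at room temperature in 25 mM Hepes pH 7.5, 0.01% Triton X-100, then 45 uM arachidonic acid added for 90 min; hydroperoxide detected via ferrous/xylenol orange, 573/405 nm absorbance ratio.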
ALOX15 inhib = blocks human 15-lipoxygenase activity; 1.4% of 74,000 active; AID 887; Potency, µM (highest dose often 57.1 µM), without a hit: top-dose activity change, negative = inhibition, hits mostly inhibitors; purified 15hLO-1, xylenol orange hydroperoxide absorbance; P16050; further: nearly all actives have a fitted effect of over 55% in size
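Inhibition is scored from a chromogenic endpoint. After 15 min enzyme-compound contact, arachidonic acid (50 uM final) reacts 6 min with 40 nM 15hLO-1 at room temperature, then Fe-XO reagent is added for 30 min and absorbance ratio recorded.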
Active calls of the source: *; ? = inconclusive; / = no result given; ! = not active in a repeat; [ ] = another dose, or the depositor's remark. The call rests on the fitted dose curve; in most records, active means well fitted inhibition curve with a large enough effect; inconclusive means small, poorly fitted or top-dose-only effect; inactive means no such curve, though single readings can be large or run the other way. On the % scale 0 is the no-effect control and ±100 the full control effect; potency means the concentration at half of the fitted maximal effect.

SMILES	15-hLO-2 inh	ALOX15 inhib
COc1ccc(C(=O)c2ccc(OC)c3cccc(O)c23)cc1OC	-28%	/
CC(=O)O[C@@]1(C(C)=O)CCC2C3C=C(Cl)C4=CC(=O)C5CC5[C@@]4(C)C3CC[C@]21C (some centres not stated)	1%	-6%
COc1ccc(CNc2cc(-c3ccccc3OC)ncn2)c(OC)c1	-13%	25µM*
Cn1c(=O)c2c(nc(/C=C\c3cccc(Cl)c3)n2C)n(C)c1=O	-6%	-8%
Brc1ccc(C2Nc3cccc4cccc(c34)N2)o1	?	10µM*
Cc1cccc(CNc2ccnc(-c3cccc(C#N)c3)n2)c1	34%	?
CCOc1ccc2nc(NC(=O)C(NS(=O)(=O)c3cccs3)C(C)C)sc2c1 (configuration not stated)	0%	3%
CC(C)CC(C(=O)Nc1oc(-c2ccco2)c(-c2ccco2)c1C#N)N1C(=O)c2ccccc2C1=O (configuration not stated)	?	25µM*
N#CCCn1c(=O)c(-c2cccc(C#N)c2)nc2cnc(Oc3cccc(Cl)c3)nc21	-7%	1%
Cc1oc(C)c2c(=O)ccc3c(c12)OC(N)=C(C#N)C3c1ccccc1 (configuration not stated)	-7%[11.4 µM]	?
CC(=O)N1CCC2(CC1)CCN(C(=O)Nc1cccc(F)c1)CC2	-6%	6%
CN(C)c1ccc2c(c1)OC(N)=C(C#N)C2c1cccc(F)c1 (configuration not stated)	-15%	13µM*
COc1cc(CNc2ccc3[nH]c(=O)[nH]c3c2)ccc1OCC(=O)NC(C)(C)C	-1%	25µM*
COC(=O)c1cccc(C23CC4(C2)[C@H](CN(C)[C@@H]4c2ccccc2)C3c2ccc(Cl)nc2)c1 (some centres not stated)	-2%	/
CN(C)c1ccc(-c2nc(N(C)Cc3ccco3)c3ccccc3n2)cc1	34%	-1%
COc1cccc(CNc2ccc(S(N)(=O)=O)cc2)c1OC	-1%	9%
O=C1CN2CCN(CC2)CC(=O)Nc2ccc(cc2)S(=O)(=O)c2ccc(cc2)NC(=O)CN2CCN(CC2)CC(=O)Nc2ccc(cc2)S(=O)(=O)c2ccc(cc2)N1	1%[11.4 µM]	14%[11.4 µM]
O=C(O)CCCN1C(=O)/C(=C/c2ccc(-c3nc4ccccc4s3)o2)SC1=S	16µM*	/
N#Cc1c2c(c(-c3ccco3)[nH]c1=O)CCCC2	-10%	/
Cc1ccc(C)c(S(=O)(=O)C(C#N)c2nc3ccccc3nc2N2CCCC2)c1 (configuration not stated)	-29%	13µM*
O=c1c(-c2ccc(F)cc2)nc2cnc(Oc3ccccc3)nc2n1Cc1cccs1	-2%	7%
O=[N+]([O-])c1ccc(N2N=C(c3ccco3)CC2c2ccccc2)cc1 (configuration not stated)	13µM*	/
O=c1cc(-c2cccc(O)c2O)oc2ccccc12	16µM*	?
COc1cc(-c2coc3cc(OC)c(OC)c(OC)c3c2=O)cc(OC)c1OC	-1%	4%
NC(=O)SCC(=O)Nc1ccc(Cl)cc1	?	25µM*
SMILES	15-hLO-2 inh	ALOX15 inhib
N#C/C(=C\N1CCOCC1)c1ccccc1	-5%	/
CCC(C)=O	-7%	-1%
CCC1OC(=O)C(C)[C@@H](O[C@H]2C[C@@](C)(OC)C(O)C(C)O2)C(C)[C@@H](O[C@@H]2OC(C)CC(N(C)C)C2O)[C@](C)(O)CC(C)/C(=N\OCOCCOC)[C@H](C)C(O)[C@]1(C)O (some centres not stated)	10%	-9%
O=C(O)Cn1nc(-c2ccccc2)c2ccccc21	/	-7%
C/C(=C\CO)CCC(C)CCCC(C)CCCC(C)C (configuration not stated)	36%	-5%
COCc1cc(C)nc2sc(C(=O)N3CCCCC3)c(N)c12	-7%	/
Clc1ccccc1C(Nc1cnccn1)Nc1cnccn1	-7%[11.4 µM]	-5%[11.4 µM]
CC1CCN(CC(=O)Nc2sc3c(c2C#N)CCC3)CC1	-14%	25µM*
O=C1c2ccccc2NC(c2ccncc2)N1c1ccccn1 (configuration not stated)	13%	11%
O=C(O)CCc1ccc(-c2ccccc2)n1-c1cccc(O)c1	2%[2.29 µM]	10µM*
N#CCCn1c(=O)c(CCc2ccccc2)nc2cnc(Oc3cccc(Cl)c3)nc21	-8%	1%
CCOc1ccccc1N1CC(C(=O)Nc2ccccc2N2CCOCC2)CC1=O (configuration not stated)	-5%	-14%
O=C(C1CCCN1S(=O)(=O)c1cccc2cccnc12)N1CCc2ccccc2C1 (configuration not stated)	1%	25µM*
OCC(O)C(O)C(O)C(O)CO (configuration not stated)	-1%[0.0915 µM]	/
N#Cc1c(-c2cccnc2)c2c([nH]c1=S)CCCC2	20µM*	/
C/C(=C1/SC(N2CCOCC2)=NC1=O)c1ccc(Br)cc1	3%	6%
COCCNc1ncnc2ccc(-c3ccoc3)cc12	-8%	-12%
O=C(Cn1ncn2c(cc3ccccc32)c1=O)NCc1ccco1	-11%	?
CS(=O)(=O)N1CCC[C@@]2(CCN(Cc3ccc(C#N)cc3)C2)C1	-1%	10%
CC(C)(CS)C(=O)N1CCC[C@H]1C(=O)O	28%[25.6 µM]	5%[25.6 µM]
CCCn1c(C)nc2c(NCCN(C)C)nc(C)nc21	23%	25µM*
CC(=O)N1N=C(c2ccco2)CC1c1cccs1 (configuration not stated)	-18%[11.4 µM]	/
CC1=C(/C=C/C(C)=C/C=C/C(C)=C/C=C/C=C(C)/C=C/C=C(C)/C=C/C(=O)[C@]2(C)CC(O)CC2(C)C)C(C)(C)CC(O)C1 (some centres not stated)	24%	3.2µM*
C=C1c2ccccc2O[C@H](C(=O)OCC)C1OC (mixture of isomers)	-10%[0.0915 µM]	/
Cc1cc(=O)oc2cc(O)c(CN(C)CC(=O)O)cc12	1%[11.4 µM]	10%[11.4 µM]
SMILES	15-hLO-2 inh	ALOX15 inhib
Cc1ccc2[nH]c(=S)cc(C)c2c1	13µM*	3.2µM*
FC(F)(F)c1ccc(CN2C[C@@H]3C(c4ccc(C(F)(F)F)cc4)C4(c5ccccc5)CC3(C4)[C@H]2c2ccccc2)cc1 (some centres not stated)	17%	/
COc1cccc(CNc2ccc(N3CCCCC3)cc2)c1OC	25µM*	2µM*
CC(C)(C)c1ccc(O)c(/C=N\O)c1	-6%	/
Fc1ccc([C@H]2CCNC[C@H]2COc2ccc3c(c2)OCO3)cc1	28%	-29%[25.6 µM]
CC(C)(C)c1ccc(O)c(O)c1	5µM*	4µM*
CCOC(=O)c1ccc(CC(=O)c2oc3cc(O)ccc3c2C)o1	?	20µM*
Cc1cc(-c2ccc(N=Nc3cc(S(=O)(=O)O)c4ccccc4c3N)c(C)c2)ccc1N=Nc1cc(S(=O)(=O)O)c2ccccc2c1N	3.2µM*	0.4µM*
COc1cc2cc[n+]3cc4c(OC)c(OC)ccc4cc3c2cc1OC	-12%	1%
c1ccc(Cc2nn3c(COc4ccccc4)nnc3s2)cc1	-20%	-8%
CCOC(=O)c1c(C)nc2c(c1-c1cc(OC)ccc1OC)C(=O)c1ccccc1-2	9%	/
COc1ccccc1CNc1ccc(C(=O)O)cc1	7%	/
COc1ccc(CC(=O)c2ccc(O)cc2O)cc1	-22%	-13%
NC1(C(=O)O)CC(C(=O)O)C1 (configuration not stated)	30%	20µM*!
O=C(Nc1cccnc1)c1cnc2ccccc2n1	-1%	0%
CCOc1ccc(S(=O)(=O)N(CC(=O)N/N=C/c2ccc(-c3ccc([N+](=O)[O-])cc3)o2)c2ccccc2)cc1	13µM*	/
COc1ccc(-c2oc3c(CC=C(C)C)c(O[C@H]4OC(CO)C(O)C(O)C4O)cc(O)c3c(=O)c2O[C@@H]2OC(C)C(O)C(O)C2O)cc1 (some centres not stated)	-17%	-3%
OB(O)c1csc2ccccc12	7%	7%

Compound activity: PubChem BioAssay, National Center for Advancing Translational Sciences (NCATS)
